High-throughput results from PubChem.
ST2 IL33 inh – blocks human ST2 binding to IL-33; Q01638; AlphaLISA ST2-Fc/biotin-IL-33 interaction, 1 h; inhibition, % for hits at 17 µM; actives 2.3% (n = 78,000); in the data active = inhibition above about 30%
Target sequence (Q01638 whole entry, looked up): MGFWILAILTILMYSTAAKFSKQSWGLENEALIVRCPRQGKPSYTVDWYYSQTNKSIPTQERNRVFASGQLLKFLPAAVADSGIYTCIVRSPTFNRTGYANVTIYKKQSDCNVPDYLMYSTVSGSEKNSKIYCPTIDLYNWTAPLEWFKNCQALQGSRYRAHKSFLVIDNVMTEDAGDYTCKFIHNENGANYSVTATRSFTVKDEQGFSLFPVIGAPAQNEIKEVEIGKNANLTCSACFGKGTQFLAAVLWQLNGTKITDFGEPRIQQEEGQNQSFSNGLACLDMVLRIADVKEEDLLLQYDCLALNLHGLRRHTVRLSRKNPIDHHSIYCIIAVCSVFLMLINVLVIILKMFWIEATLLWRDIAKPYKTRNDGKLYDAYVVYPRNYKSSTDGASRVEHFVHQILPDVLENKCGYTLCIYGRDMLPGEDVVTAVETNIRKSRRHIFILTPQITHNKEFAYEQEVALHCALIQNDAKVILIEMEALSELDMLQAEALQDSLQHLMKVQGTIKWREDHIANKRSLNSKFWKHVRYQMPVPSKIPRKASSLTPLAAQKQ
Each line names hits and unclear results; the compound was inactive in the other large screens; ! = not confirmed by another sample. Only a selection was taken, and hits are over-represented in it overall.

O=S(=O)(Nc1ccc(Oc2ccccc2)cc1)c1ccc(Cl)cc1	none
O=C(O)CCCNc1ccc(S(=O)(=O)O)cc1	none
CCn1cnc2cc(NCc3cccs3)ccc21	none
Cc1ccc(Cl)cc1NC1=CC(=NS(=O)(=O)c2cccs2)c2ccccc2C1=O	ST2 IL33 inh 56%
COc1ccc(CCNc2nc(CC(C)=O)ns2)cc1OC	none
CN(C)c1ccc(NC(=O)Nc2ccc3nc(-c4ccccn4)c(-c4ccccn4)nc3c2)cc1	none
O=C(COc1ccccc1)Nc1ccc(Cl)cc1	none
O=[N+]([O-])c1cc(N=Cc2nc(-c3ccccc3F)oc2O)ccc1Cl	none
COc1ccc(CCn2nc(C(=O)N(C)C)c3c2CCN(C(=O)c2cccnc2SC)C3)cc1	none
COc1ccc(CNCCC2CCOC(C)(C)C2)cc1 (configuration not stated)	none
NC(=O)c1csc(-c2cnc3ccccc3c2)n1	none
O=[N+]([O-])c1c(Nc2ccccc2)sc2ccccc12	ST2 IL33 inh 37.0%
O=c1oc(-c2ccccc2)nc2c1C1(CCCC1)Cc1ccccc1-2	ST2 IL33 inh 48.0%
COc1ccccc1C1Nc2ccc(C(=O)c3ccccc3)cc2NC2=C1C(=O)CC(C)(C)C2 (configuration not stated)	ST2 IL33 inh 31.0%
COCCNC(=S)N[C@H]1C[C@H]2C(=O)NC[C@@H](CCC(=O)N3CCOCC3)N2C1	none
c1ccc(CNc2nc(-c3ccccn3)cs2)cc1	ST2 IL33 inh 36.0%
CCCOC(=O)C1=C(C)NC2=C(C(=O)C(C(=O)OC)C(C)C2)C1c1cccc(Cl)c1 (configuration not stated)	none
CCn1cc(CNC(=O)c2sc3cc(Cl)ccc3c2Cl)cn1	none
C=CCc1ccccc1OCCN(C)C(=O)c1occc1C	none
Cn1ncc2c(NCc3n[nH]c4c3CCCCC4)nc(-c3cccnc3)nc21	none
Cc1ccc(OCC2CCCN(C(=O)c3c(O)cccc3O)C2)cc1 (configuration not stated)	none
O=C(O)C1Cc2c([nH]c3ccccc23)C(c2ccccc2Cl)N1 (configuration not stated)	none
COc1ccc(F)cc1S(=O)(=O)NCc1cccnc1	none
COc1ccccc1C(CC(=O)O)c1ccc2c(c1)OCO2 (configuration not stated)	none
Fc1ccc(C2=CSC3=NCCN23)cc1	none
COc1cccc(-n2c(=O)c3c(C)c(C)sc3n(CC(=O)Nc3cc(C)[nH]n3)c2=O)c1	none
O=C(Cc1c(C(=O)O)[nH]c2ccccc12)Nc1ccc2c(c1)OCCO2	none
CC1CN(C(=O)Cn2cnc3c2c(=O)n(C)c(=O)n3C)CC(C)O1 (configuration not stated)	ST2 IL33 inh 95.0%
C=CCn1c(SCC(=O)NCCN2CCOCC2)nc2sc(C)c(C)c2c1=O	none
Cc1cc2ncn(C(=O)c3cccs3)c2cc1C	none
O=C(c1ccccc1[N+](=O)[O-])N1N=C(C(F)(F)F)CC1(O)c1cccnc1 (configuration not stated)	none
Cn1c(=O)n(C)c2cc(N=Cc3cccc([N+](=O)[O-])c3)ccc21	none
O=[N+]([O-])C1=C(Nc2ccccc2)CS(=O)(=O)C1	none
O=C1C(=Nc2ccccc2)c2ccccc2N1CN1CCN(c2ccc(F)cc2)CC1	none
COc1cc(/C=C2/SC(=Nc3ccccc3Cl)NC2=O)cc(OC)c1	none
CC1(C)CC(N2C(=O)OC(C)([C@H]3CC4C=CC3C4)C2(C)O)CC(C)(C)N1 (some centres not stated)	ST2 IL33 inh 98%
CC(=O)Nc1cccc(-c2nccc(CCC(F)(F)F)n2)c1	none
c1ccc(CCc2noc(CN3CCCC(c4ccccc4)CC3)n2)cc1 (configuration not stated)	none
O=S(=O)(Nc1ccccn1)c1ccc(Br)cc1	none
COc1ccc(C(=O)Cn2c(=O)n(CCc3ccccc3)c(=O)c3cc(OC)c(OC)cc32)cc1	none
O=C(CN1C(=O)S/C(=C\C=C\c2ccccc2)C1=O)Nc1ccc(C(=O)O)cc1	ST2 IL33 inh 32.0%
Cc1ccc(C(=O)NC(Nc2ccccc2F)C(Cl)(Cl)Cl)cc1 (configuration not stated)	none
CCc1cc(CN(C)Cc2nc(-c3cc(OC)ccc3F)oc2C)on1	none
CCN(CC)c1ccc(CNc2ccc3c(c2)ncn3CC)cc1	ST2 IL33 inh 52%!
CC(=O)c1ccc(NC(=O)c2ccc(-c3ccccc3)cc2)cc1	ST2 IL33 inh 30%
Cc1ccccc1NC(=O)c1ccco1	none
CCN1/C(=c2/sc3nc4ccccc4n3c2=O)C=Cc2cc(C)ccc21	none
COc1ccc(/C=C/c2nc3ccccc3c(=O)n2Cc2ccccc2)cc1	none
COc1cc(NC(=O)c2ccc(C(C)(C)C)cc2)c(OC)cc1NC(=O)c1ccccc1	none
CCn1c(SCC(=O)OC)nc2sc3c(c2c1=O)CCCC3	none
CCOc1ccc(C(=O)Nc2cc(-c3nc4ncccc4o3)ccc2C)cc1	none
CN(Cc1ccc(Sc2nncn2C)o1)C1CCCN(Cc2ccccc2F)C1 (configuration not stated)	none
O=C(Nc1nccs1)c1ccc2snnc2c1	none
CC(C)(C)C(=O)/C=C(N)\C=C\c1ccccc1	ST2 IL33 inh 37%
CCN(CC)C(=O)CCC(=O)Nc1ccc2nc(N3CCOCC3)cc(C)c2c1	none
CC(=O)c1c(F)c(F)c(Oc2ccc(Br)cc2)c(F)c1N1CCOCC1	none
O=C(c1cccs1)N1CCN(Cc2nc(CCc3ccccc3)no2)CC1	none
COc1ccccc1Nc1nc(-c2ccc([N+](=O)[O-])cc2)nc2ccccc12	none
CC(=O)c1ccc(N=Cc2c(C)[nH]n(-c3ccccc3)c2=O)cc1	none
O=C1c2cccc([N+](=O)[O-])c2C(=O)N1c1nc(-c2ccccc2)cs1	none
